# Shown are actives, neighbours in structure and some others; about 11% of the full set was active somewhere.
# SW480 rereplic – inducers of DNA re-replication in SW480 colon cancer cells. actives 1.8% (n = 340,000). AID 624297. Potency, µM (top dose mostly 46.1 µM), for inactives: at the top dose re-replication activation, usual class: activators. SW480 DNA re-replication, Hoechst DNA content imaging, 48 h; also: potency is read from the fitted curve at half-maximal effect; % of control where 0% means no effect; nearly all actives have a fitted effect of over 55% in size
#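 Compounds, transferred as 23 nL by pin tool, were incubated with cells for 48 hr; DNA content per nucleus was then quantified by Hoechst staining and fluorescence plate imaging.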
# MCF10A rerep – DNA re-replication induction in MCF 10a cells. AID 624296. MCF 10A DNA re-replication, Hoechst nuclear intensity, 48 h. actives 2.9% (n = 350,000). Potency, µM (series often up to 46.1 µM), for the others: top-dose activity, positive = re-replication, most hits filed as activators; also: potency is read from the fitted curve at half-maximal effect; % of control where 0% means no effect; nearly all actives have a fitted effect of over 50% in size
# VP16 counter – counter-screen for ROR gamma inhibitors: Gal4-VP16 reporter | Drosophila S2 Gal4-VP16 UAS-luciferase, luminescence, 20 h | actives 3.5% (n = 310,000) | Potency, µM (top dose mostly 53.6 µM), without a hit: at the top dose activity, negative = inhibition, hits mostly inhibitors;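 also: Gal4-VP16 expression switched on by copper sulfate through the metallothionein promoter; potency is read from the fitted curve at half-maximal effect; % is scaled to controls: 0 for no effect and ±100 for the full control effect; nearly all actives have a fitted effect of over 50% in size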
# RORgamma inh – inhibitors of mouse ROR gamma transcriptional activity; Drosophila S2 Gal4-RORgamma UAS-luciferase reporter, 20 h; Potency, µM (highest dose often 53.6 µM), for the others: at the highest dose activity change, negative = inhibition, actives largely listed as inhibitors; actives 5.4% (n = 310,000); also: potency is read from the fitted curve at half-maximal effect; % is scaled to controls: 0 for no effect and ±100 for the full control effect; nearly all actives have a fitted effect of over 60% in size
# Target sequence (P51450 whole entry, looked up, the tested form may be a part): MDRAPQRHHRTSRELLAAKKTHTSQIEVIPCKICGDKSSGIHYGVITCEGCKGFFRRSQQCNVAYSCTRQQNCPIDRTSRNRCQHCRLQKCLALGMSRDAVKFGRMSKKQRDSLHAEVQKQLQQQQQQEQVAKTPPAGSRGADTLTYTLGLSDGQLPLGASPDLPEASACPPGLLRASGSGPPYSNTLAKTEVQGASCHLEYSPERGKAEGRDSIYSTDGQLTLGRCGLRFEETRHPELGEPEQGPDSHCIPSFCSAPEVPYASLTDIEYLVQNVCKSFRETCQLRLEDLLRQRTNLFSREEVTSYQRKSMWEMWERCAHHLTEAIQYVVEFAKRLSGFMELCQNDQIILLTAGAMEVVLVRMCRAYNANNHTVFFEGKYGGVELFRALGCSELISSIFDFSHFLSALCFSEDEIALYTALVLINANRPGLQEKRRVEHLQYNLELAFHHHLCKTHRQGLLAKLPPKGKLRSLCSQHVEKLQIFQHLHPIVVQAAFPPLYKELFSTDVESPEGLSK
#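 Stable Schneider cell line, Gal4 DNA-binding domain fused to ROR gamma, UAS-luciferase. Cmpd 1 hr RT → CuSO4 700 uM final → 20 hr RT → luciferase reagent 10 min → luminescence.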
# IL1B secr inh – inflammasome signaling inhibition, IL-1 beta readout; THP-1 LPS/ATP IL-1B secretion, AlphaLISA, 16 h; active compounds read low; activity change, % at 57.5 µM; actives 4.7% (n = 360,000); AID 743279; in the data active = activity change below about -50%; inconclusive = mostly about -30% to -49%; also: % is scaled to controls: 0 for no effect and ±100 for the full control effect
#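 THP-1 cells pretreated 1 hr with compounds (up to 57.5 uM final), then stimulated with LPS (250 ng/mL final) plus ATP (1.25 mM final); secreted IL-1B measured by AlphaLISA after 16 hr, decreased signal indicating inhibition.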
# * = called active by the depositor; u = inconclusive; x = not tested or not shown; [ ] = another dose, or the depositor's remark. Unless noted, calls follow the shape of the dose curve; as a rule, active = well fitted curve in the direction sought with a large enough effect; inconclusive = small, poorly fitted or top-dose-only effect, or another doubt; inactive = no such curve, though single readings can be large; an effect the other way counts as inactive or inconclusive.
SMILES,SW480 rereplic,MCF10A rerep,VP16 counter,RORgamma inh,IL1B secr inh
CCC(C)[C@H]1CNCCN1CCc1cccc2ccccc12 (some centres not stated),10.2%,57.7%,x,x,-7.4
COc1ccc(C(=O)Nc2cccc(/C(C)=N\NC(=O)c3ccoc3C)c2)cc1OC,-0.6%,3.4%,x,x,-50.4*
CC(=O)Oc1ccc(C(=O)Cc2ccc3ccccc3n2)c(O)c1C,-3.1%,-4.6%,-15.5%,u,4.2
Cn1c(NCCc2ccncc2)nc2cc(-c3cccc(C(F)(F)F)c3)sc2c1=O,x,x,x,x,15.4
O=C1C2C(C(=O)N1/N=C/c1ccc(N3CCCCC3)o1)C1C=CC2C12CC2 (configuration not stated),u,18.4µM*,3.16µM*,-15.1%,-26.1
CCN(c1ccc(C(=O)CSc2nnc(C3CC3)n2C2CC2)cc1)S(C)(=O)=O,u,u,x,x,4.1
COc1cc([N+](=O)[O-])cc(/C=N/NC(=O)c2cc(-c3ccccc3)nc3ccccc23)c1O,16.1%,6.4%,4.47µM*,2µM*,55.8
COC(=O)c1ccccc1NC(=S)NC(=O)c1ccccc1,-4.8%,6.6%,u,1µM*,12.1
COCCNC(=O)CN(CCc1ccccc1)S(=O)(=O)c1ccc(Br)cc1,u,-12.2%,16.3%,22.1%,16.9
COc1ccccc1CCNS(=O)(=O)c1cc2c3c(c1)CCN3C(=O)CC2,1.46µM*,-2.0%,x,x,14.1
CC(=O)c1c(-c2ccccc2)[nH]c2ccccc12,u,16.4µM*,1.6%,u,-6.6
Cc1c2ccccc2nc2c(F)c(NC(C)C)c(F)c(F)c12,13.5%,19.3%,u,-29.9%,-53.3*
CCOc1ccc2nc3cc(NCc4ccc(OC)cc4)ccc3c(N)c2c1,u,14.6µM*,u,33.7%,-9.4
COc1ccc2c(c1)CC/C(=C\c1ccc(OC)c(Cn3cccn3)c1)C2=O,2.1%,u,1.7%,2.5%,-51.7*
CCNc1ncc2nc(CCc3ccccc3)c(=O)n(CCOC)c2n1,x,x,-7.8%,-1.3%,x
C=C(C)c1cccc(C(C)(C)NC(=O)Nc2ccc(OC)nc2)c1,22.8%,5.6%,-14.4%,24.7%,-87.3*
CC(=O)Oc1ccc(C(=O)O)cc1OC(C)=O,-25.9%,6.3%,-1.8%,-4.2%,-0.4
CC(C)Oc1ccc(C2CC(=O)N(C)C2=O)cc1 (configuration not stated),-4.2%,-2.8%,0.4%,-6.0%,4.5
CCOC(=O)CNC(=O)c1ccc(C)cc1,-1.7%,-4.1%,-2.9%,43.3%,-19.4
COC(=O)CC1C(=O)NCCN1C(=S)NC(=O)C(c1ccccc1)c1ccccc1 (configuration not stated),-1.0%,0.8%,15.8µM*,10µM*,8.6
CC1(c2nnnn2Cc2ccccc2)CCC(=O)N1Cc1ccc(F)cc1 (configuration not stated),x,x,x,x,32.9
Cc1ccccc1-c1cc(NCCN2CCOCC2)ncn1,x,x,25.2%,u,x
COc1ccc(C(=S)Nc2ccc(C)cc2)cc1,-4.4%,0.1%,13.4%,12.6µM*,-10.4
O=C(NNC(=O)c1cccs1)c1ccc(F)cc1,-3.2%,-4.5%,4.9%,8.4%,-1.9
COc1ccc(-c2oc3ccc(N4CCOCC4)cc3c2C#CC2(O)CCCCC2)cc1,u,u,x,x,11.3
SMILES,SW480 rereplic,MCF10A rerep,VP16 counter,RORgamma inh,IL1B secr inh
CCN1C(=O)[C@H]2[C@H]3[C@H](O)[C@H](O)C/C(=N/NC(=O)OCc4ccc(OC)cc4)[C@H]3CC[C@@H]2C1=O,x,x,-6.3%[10 µM],-25.4%[10 µM],x
O=[N+]([O-])c1ccc(OCc2nnc(-c3ccccc3)o2)cc1,-0.3%,-0.8%,-16.9%,21.3%,31.7
CC(=O)N(C)c1ccc(NC(=S)Nc2ccc(C(C)C)cc2)cc1,0.1%,u,22.4µM*,7.08µM*,21.3
COc1ccccc1N1CCN(C(=O)c2c(-c3c(F)cccc3Cl)noc2C)CC1,u,u,x,x,44.6
Oc1ccc(N=Nc2ccc3c(c2)OCCO3)c(O)c1,-7.6%,-2.1%,10µM*,8.91µM*,-12.5
CCCCNC(=O)C(c1ccc(OCC(=O)OC)c(C(=O)OC)c1)N(Cc1ccccn1)C(=O)CCCCCN1C(=O)NC(c2ccc(-c3ccccc3)cc2)C(C(=O)OCc2ccccc2)=C1C (configuration not stated),x,x,-8.6%,28.3%,x
CCCCC/C=C\C/C=C\C/C=C\C/C=C\CCCCCC(=O)NCC(=O)O,x,x,-14.1%,7.2%,x
CCCc1nnc(NC(=O)C2CC(=O)N(C3CCCC3)C2)s1 (configuration not stated),29.2%,-1.3%,6.4%,-8.2%,-8.5
Cc1ccc(SCc2c(C(=O)N/N=C/c3ccccc3)nnn2-c2nonc2N)cc1,-2.2%,16.3%,-4.9%,-44.2%,-52.5*
Cc1cccc(CN2C(=O)NC(c3ccccc3)(c3ccccc3)C2=O)c1,28.9%,u,3.9%,u,-22.8
c1coc(CNc2nc3nonc3nc2NCc2ccco2)c1,-14.3%,14.9%,12.6µM*,0.0%,24.4
COc1ccccc1N1CCN(C(=O)c2c(-c3ccccc3)noc2C)CC1,u,11.2µM*,-6.3%,-21.5%,39.6
O=C(CN1C(=O)c2ccccc2S1(=O)=O)c1ccc2c(c1)OCCCO2,-3.0%,0.0%,0.708µM*,0.282µM*,19.4
Cc1cc(C)nc(Nc2nc(C(N)Cc3ccc(C(F)(F)F)cc3)cs2)n1 (configuration not stated),x,x,x,x,-81.0*
COc1ccc(C(=O)[C@]2(C)C=C(c3ccc(OC)cc3)[C@H](C)C2)cc1,x,x,8.2%,-0.4%,x
O=S1(=O)N=C(c2ccccc2)c2ccccc21,-5.6%,-0.5%,x,x,22.4
C[C@@H]1CN([C@H](C)CO)C(=O)CCCn2nncc2CO[C@H]1CN(C)C(=O)NC1CCCCC1,x,x,x,x,27.9
CC(=O)C1=CCC(c2cccc3ccccc23)N(S(=O)(=O)c2ccc(C)cc2)C1 (configuration not stated),x,x,x,x,-15.8
O=C(CCSc1nnc(-c2ccccc2)o1)N1CCOCC1,-1.7%,11.1%,-25.8%,-19.1%,-23.2
Cn1[nH]cc(C=NC(N)=O)c1=O,1.8%,-5.6%,x,x,0.0
Cc1cc(C(=O)C(C)Sc2cccc[n+]2[O-])c(C)n1-c1ccc(Cl)cc1 (configuration not stated),-0.7%,15.9%,-18.8%,u,-101.0*
COc1cc(NC(=O)c2ccc(F)cc2)c(OC)cc1NC(=O)CN1CCCCC1,-1.3%,6.1%,-2.0%,-4.6%,-68.3*

# Screening data as filed in PubChem BioAssay.
